Source: PubChem
This is a sample that favours compounds with a hit; in the whole collection about 3.9% have one here.
BoNT-F LC inh: BoNT/F light chain protease inhibitors, primary screen, biochemical, flow cytometry, MLPCN library. Botulinum neurotoxin type F light chain protease (Clostridium botulinum). AID 588497, 2011. inhibition, % at 10 µM. actives 0.22% (n = 360,000). Multiplex microsphere protease cleavage assay; in the data active = inhibition above about 35%, passing the limit was not always enough; inconclusive = no clear call, values can overlap the other calls; also: plate controls were buffer without enzyme for full effect and enzyme alone for no effect
BoNT A protease: BoNT/A light chain protease inhibitors, primary screen, biochemical, flow cytometry, MLPCN library; multiplex microsphere protease substrate cleavage; inhibition, % at 10 µM; actives 0.17% (n = 360,000); also: plate controls were buffer without enzyme for full effect and enzyme alone for no effect
Anthrax LF inh2: Bacillus anthracis LF protease inhibitors, primary screen, biochemical, multiplex microsphere, MLPCN library | Lethal factor (Bacillus anthracis), P15917 | multiplex microsphere protease cleavage assay | inhibition, % at 10 µM | actives 0.12% (n = 360,000) | AID 588501, 2011; also: plate controls were buffer without enzyme for full effect and enzyme alone for no effect
Target sequence (P15917 whole entry, looked up): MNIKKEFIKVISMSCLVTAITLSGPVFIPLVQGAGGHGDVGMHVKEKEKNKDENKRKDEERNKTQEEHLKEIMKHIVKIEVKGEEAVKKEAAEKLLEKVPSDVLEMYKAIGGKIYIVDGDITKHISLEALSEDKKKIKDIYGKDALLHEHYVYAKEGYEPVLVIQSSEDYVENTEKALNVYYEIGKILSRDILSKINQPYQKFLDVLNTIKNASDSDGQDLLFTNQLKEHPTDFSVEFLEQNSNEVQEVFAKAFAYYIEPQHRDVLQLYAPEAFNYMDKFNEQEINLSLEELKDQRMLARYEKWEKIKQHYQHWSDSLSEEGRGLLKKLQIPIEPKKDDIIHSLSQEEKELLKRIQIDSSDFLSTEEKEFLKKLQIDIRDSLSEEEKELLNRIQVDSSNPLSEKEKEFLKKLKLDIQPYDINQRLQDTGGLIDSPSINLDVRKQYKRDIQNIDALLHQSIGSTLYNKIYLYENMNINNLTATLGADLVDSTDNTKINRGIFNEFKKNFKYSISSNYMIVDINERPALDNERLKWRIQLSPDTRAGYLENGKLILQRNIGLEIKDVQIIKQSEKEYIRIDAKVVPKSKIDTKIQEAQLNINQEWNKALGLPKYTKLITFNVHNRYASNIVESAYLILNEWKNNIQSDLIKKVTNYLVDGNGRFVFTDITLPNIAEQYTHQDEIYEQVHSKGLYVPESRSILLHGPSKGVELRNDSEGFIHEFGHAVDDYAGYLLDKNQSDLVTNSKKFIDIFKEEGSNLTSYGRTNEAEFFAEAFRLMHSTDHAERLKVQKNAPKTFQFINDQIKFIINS
Bead autofluor: compound fluorescence in toxin protease inhibitor counterscreen; actives 3.1% (n = 360,000); compound autofluorescence counterscreen, microsphere flow cytometry; active compounds read high; fluorescence intensity (no concentration beside the values); AID 624483; in the data active = fluorescence intensity above about 16000; inconclusive = no clear call, values can overlap the other calls
CCHFV vOTU inh: CCHFV vOTU protease inhibitors, primary screen, biochemical, Pep-AMC substrate, fluorescence. Crimean-Congo hemorrhagic fever virus L polyprotein viral ovarian tumor (vOTU) protease …. inhibition, % at 11.5 µM. actives 0.55% (n = 370,000). AID 651958, 2012; in the data active = inhibition above about 30%; also: 0% = vehicle wells with enzyme and 100% = no enzyme wells
SARS 3CLpro inh: SARS-CoV 3CLpro protease inhibitors, primary screen, biochemical, quenched FRET. Replicase polyprotein 1ab (Severe acute respiratory syndrome coronavirus), P0C6X7. recombinant SARS-CoV 3CLpro, quenched FRET peptide cleavage. inhibition, % at 6 µM. actives 0.14% (n = 290,000); in the data active = inhibition above about 12%
BoNTA LC inh 1: BoNT/A light chain protease inhibitors, confirmation, biochemical, flow cytometry, cherry pick 1 | actives 3% (n = 720) | AID 602139, 2011 | multiplex microsphere protease assay | shares compounds with BoNT-F LC inh | inhibition, % at 10 µM; in the data active = inhibition above about 32%
BoNTF LC inh 1: BoNT/F light chain protease inhibitors, confirmation, biochemical, flow cytometry, cherry pick 1. inhibition, % at 10 µM. multiplex microsphere protease cleavage assay. shares compounds with BoNT-F LC inh. 720 tested, under 10 active. AID 602140, 2011; call rule not given here
LF protease CP1: Bacillus anthracis LF protease inhibitors, confirmation, biochemical, multiplex microsphere, cherry pick 1; AID 602142, 2011; multiplex microsphere protease cleavage assay; shares compounds with BoNT-F LC inh; inhibition, % at 10 µM; 720 tested, under 10 active; call rule not given here
* = called active by the depositor; ? = inconclusive; · = no result given. Rule as the data show it, unless noted: active = inhibition above about 30%; inconclusive = no clear call, values can overlap the other calls; inactive = below that.

SMILES	BoNT-F LC inh	BoNT A protease	Anthrax LF inh2	Bead autofluor	CCHFV vOTU inh	SARS 3CLpro inh	BoNTA LC inh 1	BoNTF LC inh 1	LF protease CP1
CN[C@H]1C[C@H]2c3cc(-c4ccc5c(c4)OCO5)ccc3CCN2C[C@H]1[C@H](C)O	·	·	·	·	4.9	·	·	·	·
CCN1CCCCC(NC(=O)c2ccccc2)C1=O (centres undefined)	·	·	·	·	-5.3	·	·	·	·
C=CCN1[C@@H](C)COc2cccc(N3CCCC3)c2S1(=O)=O	·	·	·	·	2.3	·	·	·	·
COc1ccc2c(c1)C(NC(=O)C(F)(F)F)CC21CCCCC1 (centres undefined)	·	·	·	·	1.8	·	·	·	·
O=C(Nc1ccccc1)Nc1ccc(Oc2ncnc3cc(Cl)ccc23)nc1	·	·	·	·	·	-2.4	·	·	·
CCOC(=O)[C@]12CCCC=C1N(CCCOC)C(=O)[C@@H]2CC(=O)N1CCCC1	·	·	·	·	12.9	·	·	·	·
CCOc1ccc2nc3sc(C(=O)N4CCOCC4)c(N)c3cc2c1	-0.1	12.6	1.9	4394	-5.5	1.8	-0.6	-5.4	-2.8
COc1ccc(C(=O)NCCn2ccc3ccccc32)c(OC)c1	-1.2	8.9	14.3	10678	4.2	-0.7	0.5	0.0	5.5
CCCC(=O)Nc1nnc(SCC(=O)NCc2ccc3c(c2)OCO3)s1	39.5*	7.1	-4.5	4423	-2.0	-2.2	-1.2	-6.5	-4.6
CCC(C)(C)n1nnnc1C(c1cc2cc3c(cc2[nH]c1=O)OCO3)N1CCCCC1 (centres undefined)	-8.5	1.1	0.2	10893	·	0.8	·	·	·
Cc1cc(C)c2cc3c(N)c(C(=O)N4CCOCC4)sc3nc2c1	3.8	7.9	2.8	2728	-28.2	-0.3	1.0	1.9	-6.2
CCOc1ccccc1NC(=O)CSc1nnc(-c2ccccn2)n1Cc1ccco1	-11.5	0.3	-7.2	5745	-0.7	-1.1	·	·	·
O=C(Nc1ccc(F)cc1)Nc1cccc(Br)c1	?	1.7	32.2*	3227	-10.5	·	1.4	-5.9	-2.6
COc1cccc(C(=O)NCc2ccc3[nH]c(C)cc3c2)c1	-108.1	52.1*	-83.7	2008	-3.9	-1.8	0.0	-7.4	-0.4
COCCNC(=O)C(C)Oc1ccccc1 (centres undefined)	-6.3	0.6	-2.4	2577	13.0	2.9	·	·	·
COC(=O)Cc1ccc(NC(=S)N2CCN(c3ccccn3)CC2)cc1	-13.0	178.2*	64.0*	2756	-12.0	-1.3	0.0	-0.7	-2.8
C=CCn1c(SCC(=O)OC(C)C)nnc1-c1ccc(C)cc1	·	·	·	·	-5.9	·	·	·	·
Nc1ccn([C@@H]2O[C@H](C(=O)N3CCN(C(=O)N4CCCCC4)CC3)[C@@H](O)[C@H]2O)c(=O)n1	·	·	·	·	-13.3	·	·	·	·
O=C(CCCc1nc2ccccc2s1)NCc1ccc(F)cc1	39.6*	2.6	0.2	1938	-17.5	-2.1	-0.4	-2.9	-3.5
COC(=O)[C@]12C[C@H](CC(=O)N3CCN(C(=O)C4CC4)CC3)C(=O)N(Cc3ccco3)C1=C[C@H](COCc1ccccc1)O[C@@H]2C	·	·	·	·	-2.0	·	·	·	·
CCC1=Nc2ccccc2-c2nnc(SC)nc2O1	34.4	2.3	-8.1	4512	17.7	2.6	-0.3	-4.3	-6.6
COc1ccccc1CNC(=O)Cc1c[nH]c2ccccc12	35.7*	1.1	-6.0	2995	-11.3	-6.2	-0.8	-0.9	2.0
COC(=O)c1ccc(CNC(=O)CCc2c[nH]c3ccccc23)cc1	80.8*	3.9	9.6	3982	4.2	-0.8	-0.3	6.1	0.6
Cc1cccc2cc3c(N)c(C(=O)N4CCc5ccccc54)sc3nc12	3.1	13.2	3.9	3244	-5.0	-0.5	3.4	3.0	0.7
CCc1ccccc1N=C1S/C(=C/c2ccccc2OCC(=O)N2CCOCC2)C(=O)N1C	-3.7	-0.3	-1.6	2453	19.9	1.2	·	·	·
SMILES	BoNT-F LC inh	BoNT A protease	Anthrax LF inh2	Bead autofluor	CCHFV vOTU inh	SARS 3CLpro inh	BoNTA LC inh 1	BoNTF LC inh 1	LF protease CP1
O=C(NC1CCCCC1)C1(c2ccccc2)CC1(Cl)Cl (centres undefined)	9.8	0.2	0.7	2161	6.7	-0.5	·	·	·
Cc1ccc(CNC(=O)c2ccc(Br)o2)cc1	2.9	0.1	-6.1	5929	2.1	-1.5	·	·	·
O=C(N1CCOCC1)n1cnc2ccccc21	-4.7	0.3	-2.8	5975	-13.9	-4.0	·	·	·
CCOc1ccc(NC(=NCc2ccc3c(c2)OCO3)SC2CC(=O)N(c3ccc(OCC)cc3)C2=O)cc1 (centres undefined)	-6.0	-0.1	2.6	3637	-9.1	-1.3	·	·	·
CCn1c(C)c(C(C)=O)c(N2CCN(c3ccccc3)CC2)nc1=S	-55.0	46.3*	20.5	3921	7.7	2.8	-3.6	-16.3	0.9
CC(=O)N1C[C@@H](CN2C(=O)CCC2=O)[C@@H]2C[C@H]1c1ccccc1N2C	·	·	·	·	-7.2	·	·	·	·
COc1ccc(/C(O)=C/c2nc3ccccc3n(-c3ccccc3)c2=O)cc1	37.2*	2.5	5.2	7212	15.0	-0.3	5.3	4.0	2.7
COC(=O)C1Cc2c([nH]c3ccccc23)C2(CCN(Cc3ccccc3)CC2)N1 (centres undefined)	40.8*	4.2	6.5	7106	2.2	-2.1	0.6	1.1	1.6
O=C(C1CCCN(S(=O)(=O)c2ccc(Br)s2)C1)N1CCN(Cc2ccccc2)CC1 (centres undefined)	·	·	·	·	-4.3	·	·	·	·
Cn1c(CSCc2ccc(Cl)c(Cl)c2)nnc1SCC(=O)Nc1nccs1	?	-0.5	-2.5	3739	0.5	2.6	·	·	·
CC(C)(C)CSc1nnc(-c2cccnc2)n1Cc1ccccc1	·	·	·	·	-1.9	·	·	·	·
Cc1occc1-c1nnc(SCC(=O)Nc2ccncc2)n1-c1ccccc1	·	·	·	·	2.9	·	·	·	·
COc1cc(OC)c(CN2CCc3c([nH]c4ccccc34)C2)cc1Br	?	51.3*	-10.5	26222*	-10.3	-12.1	-1.0	-5.6	-5.6
COC(=O)C(Cc1ccccc1)NC(=O)c1cccc(S(=O)(=O)N(C)C)c1 (centres undefined)	36.8*	7.1	-1.6	4261	-16.1	1.8	-0.5	-1.1	-1.7
O=C1N(c2ccccc2)c2ccccc2C1(O)C(F)(F)F (centres undefined)	28.4	0.7	35.9*	3007	-6.6	3.1	-0.1	-0.1	-1.0
COCCCN1C(=O)[C@H](CC(=O)NCc2ccccc2)[C@]2(C(=O)OC)CCCCC=C12	·	·	·	·	5.7	·	·	·	·
